Measured values: the supplement of paper PMC12067926

Tests used:
Test in all cases: relative growth (AUC of 72 h growth curve relative to DMSO control, dAUC) (ratio); higher = more growth (less inhibition), active = hit call of the paper
Conditions in all cases: 20 µM;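 active = growth AUC significantly below the DMSO wells by Dunnett test; inactive = the rest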
[1] = tested on: Aeromonas 1 (Aeromonas sp. AE235)
Summary of the method: (§1)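 Growth was followed as A600, read hourly for 72 h on a plate reader after brief shaking. Isolates from Icelandic stream sediments and Silwood Park soil, and whole sediment communities, were first grown to carrying capacity in Luria–Bertani medium and then diluted 1:100 into 96-well plates with each chemical at 20 µM (1% DMSO). Relative growth (dAUC) is the spline-integrated area under the curve scaled to the mean of the DMSO controls, and the values are averages of three biological replicates.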

[2] = tested on: Aeromonas 2 (Aeromonas sobria)
Summary of the method: as §1

[3] = tested on: Aeromonas 3 (Aeromonas popoffii)
Summary of the method: as §1

[4] = tested on: Argrobacterium 1 (Agrobacterium sp.)
Summary of the method: as §1

[5] = tested on: Arthrobacter 1 (Arthrobacter humicola)
Summary of the method: as §1

[6] = tested on: Arthrobacter 2 (Arthrobacter humicola)
Summary of the method: as §1

[7] = tested on: Arthrobacter 3 (Arthrobacter sp.)
Summary of the method: as §1

Community 4 = tested on: Community 4
Summary of the method: as §1

Community 6 = tested on: Community 6
Summary of the method: as §1

Community 7 = tested on: Community 7
Summary of the method: as §1

Community 8 = tested on: Community 8
Summary of the method: as §1

Community 9 = tested on: Community 9
Summary of the method: as §1

[8] = tested on: Flavobacterium 1 (Flavobacterium glaciei)
Summary of the method: as §1

[9] = tested on: Flavobacterium 2 (Flavobacterium succinicans)
Summary of the method: as §1

[10] = tested on: Hymenobacter 1 (Hymenobacter glaciei)
Summary of the method: as §1

[11] = tested on: Microbacterium 1 (Microbacterium arborescens)
Summary of the method: as §1

[12] = tested on: Neobacillus 1 (Neobacillus soli)
Summary of the method: as §1

[13] = tested on: Oryzobacter 1 (Oryzobacter terrae)
Summary of the method: as §1

[14] = tested on: Paenibacillus 1 (Paenibacillus castaneae)
Summary of the method: as §1

SMILES	relative growth [1]	relative growth [2]	relative growth [3]	relative growth [4]	relative growth [5]	relative growth [6]	relative growth [7]	relative growth (Community 4)	relative growth (Community 6)	relative growth (Community 7)	relative growth (Community 8)	relative growth (Community 9)	relative growth [8]	relative growth [9]	relative growth [10]	relative growth [11]	relative growth [12]	relative growth [13]	relative growth [14]
O=C1C2(Cl)C3(Cl)C4(Cl)C(Cl)(Cl)C5(Cl)C3(Cl)C1(Cl)C5(Cl)C24Cl (stereo not drawn)	0.934 (inactive)	0.817 (active)	0.99 (inactive)	1.03 (inactive)	0.00606 (active)	0.00565 (active)	0.0264 (active)	0.858 (inactive)	0.811 (inactive)	1.14 (inactive)	1.02 (inactive)	0.875 (inactive)	0.126 (active)	0.847 (inactive)	0.00946 (active)	1.01 (inactive)	0.911 (inactive)	0.00589 (active)	0.678 (active)
Fc1ccc(Oc2ccnc3cc(Cl)cc(Cl)c23)cc1	1.01 (inactive)	1.03 (inactive)	1 (inactive)	1.06 (inactive)	0.954 (inactive)	1.1 (inactive)	1.08 (inactive)	0.987 (inactive)	0.935 (inactive)	0.843 (inactive)	1.01 (inactive)	1.03 (inactive)	1.04 (inactive)	1.01 (inactive)	1.13 (inactive)	0.999 (inactive)	1.09 (inactive)	1.01 (inactive)	0.927 (inactive)
CCCN(CCOc1c(Cl)cc(Cl)cc1Cl)C(=O)n1ccnc1	1.02 (inactive)	0.971 (inactive)	1 (inactive)	1.01 (inactive)	0.702 (inactive)	0.209 (active)	0.352 (active)	0.934 (inactive)	0.982 (inactive)	0.969 (inactive)	1.02 (inactive)	0.998 (inactive)	0.335 (active)	0.935 (inactive)	0.75 (inactive)	0.953 (inactive)	1.05 (inactive)	0.236 (active)	0.59 (active)
CCCSP(=O)(OCC)Oc1ccc(Br)cc1Cl (stereo not drawn)	1.02 (inactive)	1.02 (inactive)	0.994 (inactive)	1.12 (inactive)	0.894 (inactive)	0.745 (inactive)	0.973 (inactive)	0.833 (inactive)	0.83 (inactive)	1.01 (inactive)	0.96 (inactive)	0.866 (inactive)	1.01 (inactive)	0.919 (inactive)	0.98 (inactive)	1.01 (inactive)	0.965 (inactive)	1.27	0.925 (inactive)
CCOc1ccc(C(C)(C)COCc2cccc(Oc3ccccc3)c2)cc1	1.01 (inactive)	1.02 (inactive)	1.02 (inactive)	1.04 (inactive)	1.01 (inactive)	0.801 (inactive)	0.816 (inactive)	0.901 (inactive)	0.979 (inactive)	1.04 (inactive)	1.06 (inactive)	0.965 (inactive)	0.785 (inactive)	0.958 (inactive)	0.929 (inactive)	1.04 (inactive)	0.881 (inactive)	1.05 (inactive)	0.942 (inactive)
CCOP(=S)(OCC)Oc1nc(Cl)c(Cl)cc1Cl	1.05 (inactive)	1 (inactive)	1.06 (inactive)	0.979 (inactive)	1.04 (inactive)	0.994 (inactive)	1.08 (inactive)	0.974 (inactive)	0.953 (inactive)	0.998 (inactive)	1.02 (inactive)	1.06 (inactive)	1.05 (inactive)	0.996 (inactive)	1.07 (inactive)	0.991 (inactive)	1.07 (inactive)	1.04 (inactive)	1.04 (inactive)
CC(Oc1ccc(Oc2nc3ccc(Cl)cc3o2)cc1)C(=O)O (stereo not drawn)	1.02 (inactive)	1.01 (inactive)	1.04 (inactive)	1.01 (inactive)	1.08 (inactive)	0.93 (inactive)	1.01 (inactive)	0.991 (inactive)	1.07 (inactive)	1.01 (inactive)	1.01 (inactive)	1.07 (inactive)	0.971 (inactive)	1.09 (inactive)	1.05 (inactive)	0.986 (inactive)	1.05 (inactive)	0.998 (inactive)	1.11 (inactive)
